# Source: PubChem BioAssay (Broad Institute)
# Rows were chosen to be rich in hits. Some 2.5% of all compounds tested hit in one or more screens of this group.
# rRNA inh HTS: selective bacterial rRNA inhibition in E. coli. E. coli WT GFP vs humanized-ribosome RFP mutants, fluorescence, 24 h; hits give low values; DMSO median 0, no signal -100. GFP signal change (wild-type ribosome), % (concentration not given with the values). 350,000 tested, 1.6% active;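 active means significant combined selectivity score with lowered wild-type GFP, culture density cut under 30%, mutant RFP and density less affected; inactive means any of these conditions unmet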
# RAD52 inh: inhibitors of human RAD52 DNA annealing; P43351; recombinant RAD52 DNA annealing, FRET fluorescence; inhibition, % at 18.7 µM; 360,000 tested, 0.46% active; AID 651710;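 active means every replicate showing at least 50% inhibition; inconclusive means mean inhibition at least 50% but not in every replicate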
# AF4-AF9 inh: inhibitors of human MLL-AF4/AF9 interaction; P42568; AlphaScreen, biotin-AF4 peptide binding to FLAG-AF9; inhibition, % at 10 µM; 350,000 tested, 0.47% active;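 active means every replicate reaching a set inhibition limit, whatever the replicate mean, cut at about 25% in these data; inconclusive means mean inhibition reaches that limit but some replicates miss it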;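 further: 0% = plate neutral control median and 100% = total signal loss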
# CASP6 VEID inh: blocks human caspase-6 cleavage activity; purified caspase-6, Z-VEID-R110 cleavage fluorescence; inhibition, % at 12.5 µM; 350,000 tested, 0.53% active; AID 686996;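 active means mean inhibition across replicates at least about 35%, with every replicate also reaching that limit, limit read from the data; inconclusive means only one of the two criteria met; inactive means neither criterion met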;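 further: 0% = median of neutral control wells and 100% = no fluorescence left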
# NSD2 HMT inh: NSD2 (human) methyltransferase inhibition | NSD2 peptide methylation, AlphaScreen, 120 min | inhibition, % at 12.5 µM | 310,000 tested, 0.54% active | AID 743445; in the data active means inhibition above about 50%
# Target sequence (O96028 whole entry, looked up): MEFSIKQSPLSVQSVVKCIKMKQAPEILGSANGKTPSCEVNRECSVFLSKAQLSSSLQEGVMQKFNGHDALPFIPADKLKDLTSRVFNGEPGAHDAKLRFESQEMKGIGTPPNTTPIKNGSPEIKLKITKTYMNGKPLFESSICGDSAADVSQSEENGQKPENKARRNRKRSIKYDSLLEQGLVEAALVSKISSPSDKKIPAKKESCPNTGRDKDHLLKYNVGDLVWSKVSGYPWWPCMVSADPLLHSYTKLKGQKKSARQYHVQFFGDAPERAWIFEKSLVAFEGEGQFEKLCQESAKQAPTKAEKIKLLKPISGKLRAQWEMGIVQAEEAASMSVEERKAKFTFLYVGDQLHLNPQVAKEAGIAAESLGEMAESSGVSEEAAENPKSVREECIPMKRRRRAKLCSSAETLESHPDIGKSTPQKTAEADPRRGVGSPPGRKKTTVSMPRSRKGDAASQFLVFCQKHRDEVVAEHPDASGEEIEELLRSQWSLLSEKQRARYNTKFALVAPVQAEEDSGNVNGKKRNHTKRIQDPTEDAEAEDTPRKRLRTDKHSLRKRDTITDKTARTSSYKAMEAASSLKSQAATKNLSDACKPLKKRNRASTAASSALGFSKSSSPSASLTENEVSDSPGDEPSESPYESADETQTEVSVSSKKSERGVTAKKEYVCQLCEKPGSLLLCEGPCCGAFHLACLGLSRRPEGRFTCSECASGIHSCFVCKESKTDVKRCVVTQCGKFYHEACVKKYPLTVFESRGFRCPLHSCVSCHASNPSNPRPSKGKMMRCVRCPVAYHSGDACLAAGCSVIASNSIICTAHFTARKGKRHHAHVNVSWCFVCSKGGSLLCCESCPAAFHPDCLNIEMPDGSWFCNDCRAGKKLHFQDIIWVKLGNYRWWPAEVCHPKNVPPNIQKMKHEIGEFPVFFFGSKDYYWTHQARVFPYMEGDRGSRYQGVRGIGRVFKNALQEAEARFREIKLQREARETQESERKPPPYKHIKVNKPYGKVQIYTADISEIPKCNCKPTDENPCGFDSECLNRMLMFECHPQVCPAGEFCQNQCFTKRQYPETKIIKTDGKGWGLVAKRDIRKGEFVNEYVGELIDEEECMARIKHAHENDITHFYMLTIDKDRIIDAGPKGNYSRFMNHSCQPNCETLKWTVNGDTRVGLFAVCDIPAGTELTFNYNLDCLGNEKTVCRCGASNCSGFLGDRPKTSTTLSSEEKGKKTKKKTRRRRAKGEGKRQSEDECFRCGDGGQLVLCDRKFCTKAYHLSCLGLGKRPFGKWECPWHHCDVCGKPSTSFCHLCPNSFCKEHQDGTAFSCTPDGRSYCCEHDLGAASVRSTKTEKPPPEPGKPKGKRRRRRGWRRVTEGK
# An asterisk follows results filed as active; ? = inconclusive; / = no result given; ! = not active in a repeat.
SMILES,rRNA inh HTS,RAD52 inh,AF4-AF9 inh,CASP6 VEID inh,NSD2 HMT inh
COc1ccc(C(=O)C2CCCN(C(=O)c3noc4c3CCCC4)C2)cc1F (centres undefined),-25*,-6,1,0,-7
C[C@@H]1CN([C@@H](C)CO)C(=O)c2cccc(NS(C)(=O)=O)c2O[C@H]1CN(C)S(=O)(=O)c1ccc(F)cc1,3,/,/,/,/
COc1ccc(NS(=O)(=O)c2ccc(Cl)c(NC(=O)c3cccnc3Cl)c2)cc1,-20,1,1,-1,-6
COc1ccc(C[C@H]2CCc3cnnn3COC[C@@H](C)NC2=O)cc1,3,/,/,/,/
COc1ccc(S(=O)(=O)N(C)C[C@H]2OCCCC[C@@H](C)Oc3ccc(NC(=O)CCC(F)(F)F)cc3C(=O)N([C@H](C)CO)C[C@H]2C)cc1,0,-19,2,1,/
COc1ccc2c3c(n(C)c2c1)[C@H](CO)NCC31CCN(Cc2ccc(F)cc2)CC1,-1,/,/,/,/
COc1ccc(C(=O)OCc2c(-c3ccccc3)ncc3ccccc23)cc1,-1,-1,-7,-2,/
O=C(C[C@@H]1CC[C@@H]2[C@H](COC[C@@H](O)CN2C(=O)c2cnccn2)O1)NCc1ccc(Cl)cc1,-1,2,-3,-3,/
CCOC(=O)Cc1n[nH]c(=O)c2ccccc12,21,-26,-3,-1,-2
CCO/C=C1/C(=O)N(c2ccccc2OC)C(=O)c2ccccc21,3,-8,1,38*,3
Cc1cc(/C=N/n2cnnc2)c(C)n1-c1ccc(Cl)cc1,/,/,/,/,3
O=C(O)c1ccc(-c2ccc(/C=c3/sc4nc5ccccc5n4c3=O)o2)cc1Cl,8,-155,-1,58*,/
O=C(O)c1ccc(CSc2nnc(-c3ccco3)n2-c2ccccc2)cc1,-34*,-2,0,-1,-3
Nc1ccc(Br)c2c1C(=O)c1ccccc1C2=O,/,/,/,/,16
Cc1ccc(Cl)cc1NC(=S)N(C)N,16,-23,1,-2,-2
CC1CCN(Cc2cc(=O)oc3ccc4ccccc4c23)CC1,-23*,-20,12,2,-2
COC(=O)C1=COC(OC2OC(CO)C(O)C(O)C2O)C2C1C=CC2(O)CO (centres undefined),/,0,-2,48*,/
O=C(c1cc(COc2c(F)cccc2F)on1)N1C[C@H]2CC[C@H]1C2,-20*,-9,0,-3,-3
CC(=O)Nc1ccc2nc(NC(=O)C(Cl)(Cl)Cl)sc2c1,-37*,-14,-3,3,3
CS(=O)(=O)NCCSCc1ccccc1,/,/,/,/,-2
Nc1cccnc1Oc1ccc(F)cc1,7,-10,-1,52*,38
O=C(Nc1cc(Cl)cc(Cl)c1)c1coc(=O)c(Br)c1,/,-117,-2,70*,2
O=C(C[C@@H]1C[C@@H]2c3cc(NC(=O)Nc4ccccc4F)ccc3O[C@@H]2[C@H](CO)O1)NCc1ccccn1,2,-1,0,1,/
Cc1ccc(NC(=O)CN2C(=O)S/C(=C\c3ccc(C(=O)O)cc3)C2=O)cc1,3,-2,-1,43*,-1
CC(=O)c1cccc(N(CC(=O)NC2CCCCC2)C(=O)c2csnn2)c1,/,-12,34*,-3,0
SMILES,rRNA inh HTS,RAD52 inh,AF4-AF9 inh,CASP6 VEID inh,NSD2 HMT inh
Cc1ccc(CNCCNCCO)s1,-2,-47,0,-8,-2
COc1ccc2c3c(n(C)c2c1)[C@H](CO)NCC31CCN(Cc2ccc(Cl)cc2)CC1,-4,/,44*,/,/
Cc1ccc(NCCCn2cnc3c(OCc4ccccc4)ncnc32)cc1C,-21*,-6,?,2,/
CNc1ccc(C=C2C=Cc3ccccc32)cc1,-20*,-1,6,3,4
Cc1cc2oc(C(=O)N3CCN(Cc4ccccc4)CC3)c(C)c2cc1C,-46*,-15,/,3,2
CCCCn1c(=N)n(CC(=O)c2ccc(OC)cc2)c2ccccc21,-43*,-9,0,6,2
O=C(Nc1cccc(F)c1)N1[C@@H]2CNC[C@H]1C2c1ccc(-c2cccc(F)c2)cc1 (some centres undefined),-60,54*!,-3,5,/
O=C(c1cc(Cl)nc2ccccc12)N(Cc1nnc(-c2ccccc2Cl)o1)C1CC1,-31,-18,0,4,/
CCOc1ccc(OCCC(=O)OCC(=O)c2c(N)n(CC(C)C)c(=O)n(C)c2=O)cc1,-17*,-14,3,2,1
O=C(O)COc1ccc(/C=N/NC(=O)c2ccc(-c3csc(Nc4ccc(Cl)cc4)n3)cc2)cc1,3,-4,0,20,0
COCC#Cc1ccc([C@H]2[C@H](CO)N3C(=O)CN(C(=O)c4ccncc4)C[C@@H]23)cc1,6,1,-4,2,/
COc1ccc(-c2ccc3n(c2=O)C[C@@H]2[C@@H](CO)[C@H](C(=O)NCC4CC4)[C@H]3N2S(C)(=O)=O)cc1,1,0,0,3,/
COC(=O)c1ccc(C(c2c(C)[nH][nH]c2=O)c2c(C)[nH][nH]c2=O)cc1,12,-1,-25,2,0
CN(C)CC(=O)Nc1ccc2c(c1)[C@@H]1C[C@@H](CC(=O)NC3CCCC3)O[C@H](CO)[C@@H]1O2,2,-12,-1,-2,/
C[C@H](CO)N1C[C@H](C)[C@@H](CN(C)Cc2ccc3c(c2)OCO3)Oc2ccc(NS(=O)(=O)c3cccs3)cc2C1=O,2,11,-1,0,/
CCOc1cc(/C=N/NC(=O)c2ccc(-c3csc(Nc4ccc(C)cc4)n3)cc2)ccc1OCC(=O)O,-30,-4,-3,50*,-5
CC(=O)Nc1ccc(S(=O)(=O)N2CCN(S(=O)(=O)c3ccccc3)CC2)cc1,6,-3,3,1,1
O=C(N[C@@H]1CC[C@@H](CCNC(=O)C2CC2)O[C@@H]1CO)c1ccncc1,0,1,-2,-1,/
O=C(C[C@H]1C[C@H]2c3cc(NC(=O)C4CCOCC4)ccc3O[C@H]2[C@H](CO)O1)NCc1ccccc1,2,11,-1,-1,/
O=C(c1cccnc1)N1CC2(C1)[C@@H](c1ccccc1)[C@H](CO)N2C(=O)c1cccnc1,2,/,/,/,/
CC(C)(C)NS(=O)(=O)c1ccc(OCC(=O)NCCC2=CCCCC2)cc1,-1,-6,/,-2,-1
CCCCCCCCCCCCCCCCn1cc[n+](C)c1,-62,83*,11,-221,-4
CN1CCN(c2nc(-c3cccnc3)nc3scc(-c4ccccc4)c23)CC1,-22*,-8,2,-6,5
